# Assay results reported in PubChem BioAssay.
# Values without a mark were called inactive. For some assays here: Results with a measured potency or affinity are listed apart. Calls of active or inactive are those of the source. Unless noted, no rule for the calls is given here.
# How the values were obtained:
# [1] = antimalarial activity against Dd2 strain (AID 2302;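 active = growth inhibition above 50% at the single 2 µM test dose, taken to imply half-maximal potency below 2 µM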;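 also: 0% = DMSO untreated growth and 100% = chloroquine plus artemisinin killed control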); conditions: P. falciparum Dd2 in RBCs, LDH growth readout, 72 h; at 2 µM; hits give high values
# [2] = human hepatoma cell viability loss – ATP luminescence, cytotoxicity control for P. falciparum antimalarial project, primary screen (AID 2303;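 active = inhibition above 50%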;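 also: 0% = DMSO wells and 100% = digitonin-killed cells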); conditions: HepG2 viability, 24-48 h, at 10 µM, hits give high values
# [3] = target: L-lactate dehydrogenase (Plasmodium falciparum (isolate CDC / Honduras)) (UniProt Q27743); assay: PfLDH activity inhibition – cell lysate, 3D7 strain, counter-screen for P. falciparum growth inhibition project (AID 2304);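 also: 0% = vehicle and 100% = reference inhibitor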; conditions: P. falciparum 3D7 crude extract, LDH APAD/NBT absorbance; at 2 µM; hits give high values
# [4] = inhibition of 3D7 malaria parasite growth – strain 3D7 (AID 2306);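 also: 0% = DMSO wells and 100% = chloroquine plus artemisinin control wells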; conditions: P. falciparum 3D7 erythrocytic growth, LDH absorbance, 72 h; at 2 µM; hits give high values
# [5] = target: Calcium-dependent protein kinase 1 (Plasmodium falciparum (isolate 3D7)) (UniProt P62344); assay: PfCDPK1 kinase inhibitors, biochemical, TCAMS library (AID 1159585; cut-off not given, nearly all actives have IC50 up to about 0.98 µM;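 also: inhibitors leave more ATP so luminescence rises with inhibition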); conditions: recombinant PfCDPK1, Kinase-Glo ATP depletion luminescence
# [6] = target: Plasmodium falciparum protein kinase 6 (PK6, PF3D7_1337100) (UniProt Q8IDW1); assay: PfPK6 kinase inhibitors, biochemical, TCAMS library (AID 1159586); conditions: recombinant PfPK6, Kinase-Glo ATP depletion luminescence
# [7] = target: Protein kinase 7 (PK7), Plasmodium falciparum 3D7 (PF3D7_0213400) (UniProt Q7YTF7); assay: inhibition of Plasmodium PK7 catalytic activity – biochemical, TCAMS antimalarial set, Kinase-Glo luminescence (AID 1159587); conditions: recombinant PfPK7, Kinase-Glo ATP depletion luminescence
# [8] = target: Calcium-dependent protein kinase 4 (Plasmodium falciparum (isolate 3D7)) (UniProt Q8IBS5); assay: PfCDPK4 kinase inhibitors, biochemical, TCAMS library (AID 1159588; cut-off not given, nearly all actives have IC50 up to about 0.91 µM); conditions: recombinant PfCDPK4, Kinase-Glo ATP depletion luminescence
# Chain of Calcium-dependent protein kinase 4 (Plasmodium falciparum (isolate 3D7)) (Q8IBS5 whole entry, looked up): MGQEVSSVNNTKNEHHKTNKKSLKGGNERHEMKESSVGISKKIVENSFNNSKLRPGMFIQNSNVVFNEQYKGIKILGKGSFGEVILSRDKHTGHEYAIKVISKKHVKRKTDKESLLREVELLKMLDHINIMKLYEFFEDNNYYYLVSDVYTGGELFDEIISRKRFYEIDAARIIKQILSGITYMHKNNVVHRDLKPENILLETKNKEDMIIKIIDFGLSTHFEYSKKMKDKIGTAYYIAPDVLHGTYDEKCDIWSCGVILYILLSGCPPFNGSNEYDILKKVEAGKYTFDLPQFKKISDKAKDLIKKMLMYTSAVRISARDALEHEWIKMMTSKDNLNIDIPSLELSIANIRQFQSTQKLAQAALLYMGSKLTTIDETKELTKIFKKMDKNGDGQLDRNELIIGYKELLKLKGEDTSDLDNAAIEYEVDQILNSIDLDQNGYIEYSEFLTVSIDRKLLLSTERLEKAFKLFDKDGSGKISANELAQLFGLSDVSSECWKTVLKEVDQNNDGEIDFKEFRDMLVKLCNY
# Chain of L-lactate dehydrogenase (Plasmodium falciparum (isolate CDC / Honduras)) (Q27743 whole entry, looked up): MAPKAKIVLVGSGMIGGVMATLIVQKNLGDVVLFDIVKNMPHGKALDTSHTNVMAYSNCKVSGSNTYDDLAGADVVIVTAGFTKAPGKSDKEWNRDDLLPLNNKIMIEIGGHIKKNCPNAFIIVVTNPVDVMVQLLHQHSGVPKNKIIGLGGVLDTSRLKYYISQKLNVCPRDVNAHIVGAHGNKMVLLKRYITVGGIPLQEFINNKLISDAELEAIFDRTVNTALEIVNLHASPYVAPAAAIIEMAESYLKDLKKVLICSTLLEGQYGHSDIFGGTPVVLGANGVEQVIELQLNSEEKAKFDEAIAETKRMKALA
# Chain of Calcium-dependent protein kinase 1 (Plasmodium falciparum (isolate 3D7)) (P62344 whole entry, looked up): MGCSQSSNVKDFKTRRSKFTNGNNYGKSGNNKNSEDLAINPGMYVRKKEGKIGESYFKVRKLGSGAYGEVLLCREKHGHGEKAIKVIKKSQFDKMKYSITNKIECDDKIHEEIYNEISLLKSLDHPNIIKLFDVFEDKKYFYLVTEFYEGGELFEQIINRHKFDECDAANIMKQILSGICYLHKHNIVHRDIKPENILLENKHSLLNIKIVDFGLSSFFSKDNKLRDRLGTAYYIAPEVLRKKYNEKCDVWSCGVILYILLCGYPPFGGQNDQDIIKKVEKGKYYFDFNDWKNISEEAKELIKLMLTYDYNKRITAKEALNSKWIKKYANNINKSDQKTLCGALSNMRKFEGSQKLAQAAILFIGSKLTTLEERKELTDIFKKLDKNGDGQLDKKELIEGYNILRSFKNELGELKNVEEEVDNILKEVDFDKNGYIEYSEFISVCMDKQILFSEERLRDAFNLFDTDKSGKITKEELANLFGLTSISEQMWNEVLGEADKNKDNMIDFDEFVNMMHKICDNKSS
# Chain of Plasmodium falciparum protein kinase 6 (PK6, PF3D7_1337100) (Q8IDW1 1-305): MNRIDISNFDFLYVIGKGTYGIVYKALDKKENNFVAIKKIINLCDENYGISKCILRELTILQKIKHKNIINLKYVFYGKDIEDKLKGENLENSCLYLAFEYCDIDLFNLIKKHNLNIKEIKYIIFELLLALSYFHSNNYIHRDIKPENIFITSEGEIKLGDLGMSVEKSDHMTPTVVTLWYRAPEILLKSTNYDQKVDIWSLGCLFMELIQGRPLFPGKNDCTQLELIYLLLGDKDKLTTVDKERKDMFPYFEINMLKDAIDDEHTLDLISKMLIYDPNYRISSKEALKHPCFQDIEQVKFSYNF
# Chain of Protein kinase 7 (PK7), Plasmodium falciparum 3D7 (PF3D7_0213400) (Q7YTF7 1-343): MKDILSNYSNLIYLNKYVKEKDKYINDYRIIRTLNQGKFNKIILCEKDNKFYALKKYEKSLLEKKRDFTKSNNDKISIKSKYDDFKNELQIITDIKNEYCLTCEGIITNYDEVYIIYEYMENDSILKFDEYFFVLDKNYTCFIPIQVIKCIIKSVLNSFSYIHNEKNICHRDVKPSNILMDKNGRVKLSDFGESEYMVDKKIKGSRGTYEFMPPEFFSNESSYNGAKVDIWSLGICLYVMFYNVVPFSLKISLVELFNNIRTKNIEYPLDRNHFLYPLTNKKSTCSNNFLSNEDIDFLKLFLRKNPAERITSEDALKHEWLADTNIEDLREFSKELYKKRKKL
Structure (SMILES),growth inhibition [1],inhibition [2],inhibition [3] [%],growth inhibition [4],outcome [5],outcome [6],outcome [7],outcome [8]
CCCNCc1ccc(-c2ccc(CNC3Cc4ccccc4C3)cc2)nc1,32%,23%,1,97% (active),inactive,inactive,inactive,inactive
O=C(NC1CCN(Cc2ccccc2)CC1)c1cc(C(=O)NC2CCN(Cc3ccccc3)CC2)cc(C(=O)NC2CCN(Cc3ccccc3)CC2)c1,100% (active),13%,1,100% (active),inactive,inactive,inactive,inactive
Cc1cc(NN=CC=Cc2ccccc2)c2cc(F)ccc2n1,36%,8%,-2,101% (active),inactive,inactive,inactive,inactive
c1ccc(CCNCc2ccc(-c3ccc(CNc4ccc5ncccc5c4)cc3)cc2)cc1,27%,36%,-1,96% (active),inactive,inactive,inactive,inactive
Cc1cc(F)ccc1-c1nc(NCC(O)CNCCc2ccccc2)nc2c1ccc(=O)n2-c1c(F)cccc1F (stereo not given),100% (active),25%,-5,100% (active),inactive,inactive,inactive,inactive
COc1cccc2c1CCN(CCN1CCC(NC(=O)c3ccc(-c4cccc(Cl)c4Cl)cc3)CC1)C2,38%,47%,-1,100% (active),inactive,inactive,inactive,inactive
CC(C)CCC[C@@H]([C@@H](CC1CCCCC1)C(=O)N[C@@H](CCCCNC(=O)OCc1ccccc1)C(=O)Nc1nccs1)N(O)C=O,90% (active),-4%,3,98% (active),inactive,inactive,inactive,inactive
C[C@@H](Oc1cc(-n2cnc3ccc(OCC4CCN(S(C)(=O)=O)CC4)cc32)sc1C(N)=O)c1ccccc1C(F)(F)F,50% (active),31%,5,84% (active),inactive,inactive,inactive,inactive
Cc1cc(N[C@@H](CC(C)C)C(=O)NCc2cccc(F)c2)nc(NCC2CCCCC2)n1,70% (active),3%,-3,99% (active),inactive,inactive,inactive,inactive
Cc1cnc(C(=O)Nc2cccc(-c3cccc(-c4nc5ccc(F)cc5[nH]4)c3)c2)cn1,24%,25%,-1,99% (active),inactive,inactive,inactive,inactive
CCCCCCCc1[nH]c2ccccc2c(=O)c1C,96% (active),48%,2,97% (active),inactive,inactive,inactive,inactive
c1cc(CNCC2CCCO2)cc(-c2ccc(-c3nc4ccccc4[nH]3)s2)c1 (stereo not given),30%,8%,-2,95% (active),inactive,inactive,inactive,inactive
COc1ccc(C(=O)N2CCC3(CC2)C(=O)N(CC(=O)NC2CCCCC2)CN3c2ccccc2)c(OC)c1,99% (active),4%,3,100% (active),inactive,inactive,inactive,inactive
CCOC(=O)c1c(C)n(-c2ccccc2)c2ccc(OC(=O)COc3ccc(Cl)cc3Cl)cc12,87% (active),11%,3,99% (active),inactive,inactive,inactive,inactive
Brc1cc(Br)c2c(c1)C(NCCCNc1nc3ncccc3[nH]1)CCN2 (stereo not given),83% (active),5%,1,99% (active),inactive,inactive,inactive,inactive
CCCCCn1c(Sc2ccc(C#N)c([N+](=O)[O-])c2)nnc1-c1cccc(Cl)c1,75% (active),4%,-2,95% (active),inactive,inactive,inactive,inactive
Cc1cccc2[nH]c(-c3cccc(-c4ccc(NC(=O)C5CCCO5)cc4)c3)nc12 (stereo not given),13%,10%,-4,91% (active),inactive,inactive,inactive,inactive
Cc1cccc2[nH]c(-c3ccc(-c4ccc(CNCCNC(=O)c5ccnn5C)cc4)s3)nc12,97% (active),20%,-1,101% (active),inactive,inactive,inactive,inactive
CC(C)Cn1c(Sc2ccc(C#N)c([N+](=O)[O-])c2)nnc1-c1cccs1,32%,9%,5,90% (active),inactive,inactive,inactive,inactive
COc1ccc(F)cc1-c1ccc(C(=O)N2CCCN(c3ccc(C#N)cn3)CC2)cc1,100% (active),9%,-2,99% (active),inactive,inactive,inactive,inactive

Structure (SMILES),growth inhibition [1],inhibition [2],inhibition [3] [%],growth inhibition [4],outcome [5],outcome [6],outcome [7],outcome [8]
CCOc1ccc(Br)cc1/C=C/C(=O)Nc1ccc2c(c1)CN(C)CCC2,37%,18%,1,97% (active),inactive,inactive,inactive,inactive
CC(Cc1ccc(CN(CC(N)=O)Cc2ccc(CC(C)NCCc3cccc(Cl)c3)cc2)cc1)NCCc1cccc(Cl)c1 (stereo not given),68% (active),26%,2,95% (active),inactive,inactive,inactive,inactive
CC(=O)Nc1ccc(S(=O)(=O)N(Cc2cccc(Oc3ccccc3)c2)C2CCN(C/C=C(\C)CCC=C(C)C)CC2)cc1,99% (active),22%,0,100% (active),inactive,inactive,inactive,inactive
O=C(Nc1nc2cc(S(=O)(=O)NCCc3ccc(F)cc3)ccc2n1CCCn1ccnc1)c1ccc(Cl)cc1,55% (active),18%,3,100% (active),inactive,inactive,inactive,inactive
COc1cc(CNc2ncc(-c3ccsc3)c(-c3nccs3)n2)cc(OC)c1,82% (active),3%,-3,86% (active),inactive,inactive,inactive,inactive
O=C1c2ccccc2C(=O)N1CCOc1c(Br)cc(Br)cc1CNCCCNc1cc(=O)c2ccccc2[nH]1,12%,10%,-6,92% (active),inactive,inactive,inactive,inactive
NC1=NC(c2ccccc2)(c2ccccn2)C(=O)N1CCCc1ccccc1 (stereo not given),64% (active),-1%,-2,85% (active),inactive,inactive,inactive,inactive
CN(C)C(CNC(=O)c1cc(-c2ccncc2)c(-c2cc3ccccc3[nH]2)o1)c1ccccc1 (stereo not given),62% (active),3%,-2,96% (active),inactive,inactive,inactive,inactive
Cc1cccc2[nH]c(-c3ccc(-c4ccc(NC(=O)Nc5cccc(C#N)c5)cc4)s3)nc12,100% (active),33%,-6,101% (active),inactive,inactive,inactive,inactive
CCOc1cc(CC)ccc1C1CCN(CCN2CCC(CNC(=O)c3ccc(-c4ccc(C#N)cc4)cc3)CC2)CC1,100% (active),53% (active),5,89% (active),inactive,inactive,inactive,inactive
Cc1cc(O)c2c(c1)OC(C)(C)C=C2C1=CCN(Cc2ccccc2)CC1,1%,-2%,-3,96% (active),inactive,inactive,inactive,inactive
CCNC(=O)N1CCc2ccc(Oc3nc(NCc4ccccc4OC)ncc3C)cc2CC1,76% (active),-9%,-9,83% (active),inactive,inactive,inactive,inactive
Cc1cccc2[nH]c(-c3cccc(-c4ccc(NC(=O)c5cccc(C(N)=O)c5)cc4)c3)nc12,61% (active),25%,4,100% (active),inactive,inactive,inactive,inactive
CC(C)CCN(Cc1cncn1Cc1cccc(C(F)(F)F)c1)C(=O)c1ccccc1C#N,96% (active),-4%,-2,99% (active),inactive,inactive,inactive,inactive
COc1ccc2nccc([C@@H](O)CN3CCC(NCc4cc5ccccc5cn4)CC3)c2n1,14%,3%,-2,93% (active),inactive,inactive,inactive,inactive
CCCC(CNCc1cccc(OC(F)(F)C(F)F)c1)CNc1cc(=O)c2ccccc2[nH]1 (stereo not given),94% (active),-1%,1,101% (active),inactive,inactive,inactive,inactive
Cc1cccc(C(=O)N2CCN(Cc3cccc(NC(=O)c4ccco4)c3)CC2)c1,79% (active),7%,1,94% (active),inactive,inactive,inactive,inactive
CCCCN1Cc2c(n(CC(=O)Nc3ccccc3)c3cc(-c4ccccc4)nn3c2=O)C1=O,60% (active),1%,-1,92% (active),inactive,inactive,inactive,inactive
Nc1nccc2ccc(-c3ccc4nccn4c3)cc12,100% (active),15%,-2,101% (active),inactive,inactive,inactive,inactive
O=C(Nc1ccccc1)N(Cc1ccccc1-c1cccc(CNCc2ccc3c(c2)OCO3)c1)C1CCN(Cc2ccccc2)CC1,64% (active),35%,1,101% (active),inactive,inactive,inactive,inactive
